# Results reported in the supplement of paper PMC9897528.
# A number with no mark means an inactive call.
# Test system: Scedosporium aurantiacum CBS 136046
# Assay: growth inhibition relative to DMSO control (OD600); higher = more antifungal activity, active = 80 or more
# Conditions: 5 µM; 72 h; 37 °C
# 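Note: conidia screened in RPMI 1640 medium under 5% CO2, growth read by spectrophotometer, medium with 0.5% DMSO serving as the untreated reference.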
row,Structure (SMILES),growth inhibition
1,COC(=O)Nc1nc2ccccc2[nH]1,1.58%
2,C[C@H]1CC[C@]2(NC1)O[C@H]1C[C@H]3[C@@H]4CC[C@H]5C[C@@H](O)CC[C@]5(C)[C@H]4CC[C@]3(C)[C@H]1[C@@H]2C,8.88%
3,CCN1CCN(Cc2nc3ccc([N+](=O)[O-])cc3c(=O)n2-c2ccccc2F)CC1,2.42%
4,COc1ccccc1CN[C@H]1C2CCN(CC2)[C@H]1C(c1ccccc1)c1ccccc1,25.9%
5,CC(C)Oc1cccc(NC(=O)c2ccccc2C(F)(F)F)c1,6.87%
6,Nc1c(C(=O)NCc2ccco2)c2nc3ccccc3nc2n1CCN1CCCCC1,36.7%
7,NC1(C(=O)O)CCP(=O)(O)CC1 (stereo not drawn),11.9%
8,CCCCc1ccc(C(=O)O)nc1,15.8%
9,COc1cc(C(C)(C)CCCC(C)C)cc(OC)c1OC,13.3%
10,C[C@@]1(O)[C@H](O)[C@@H](CO)O[C@H]1n1ccc2c(N)ncnc21,3.66%
11,CN1C(=O)C(c2ccccc2)C(=O)N(c2ccccc2)c2cc(C(F)(F)F)ccc21 (stereo not drawn),2.84%
12,C[N+]1(C)CCCC(OC(=O)C(O)(c2ccccc2)c2ccccc2)C1 (stereo not drawn),34.9%
13,O=C(NC12CC3CC(CC(C3)C1)C2)c1cc2ccccc2[nH]1,1.85%
